Experimental data: PubChem BioAssay (NCI)
About 83,000 compounds went through this panel and 20% of them were active in at least one assay; those are over-represented in the sample as a whole.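 Single-concentration screen, 48 h exposure, 96-well plates. Endpoint: percent growth. Below 10 = active.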 Unmarked numbers belong to inactive results. The source made the active and inactive calls.

Legend:
Test in all cases: NCI-60 one-dose screen, 48 h (100 = growth as untreated, 0 = no growth, -100 = all killed)
Details in all cases: 10 µM unless noted
[1] = test system: SR leukemia
[2] = test system: RPMI-8226 leukemia
[3] = test system: OVCAR-8 ovarian
[4] = test system: OVCAR-5 ovarian
[5] = test system: OVCAR-4 ovarian
[6] = test system: SK-OV-3 ovarian
[7] = test system: IGROV1 ovarian
[8] = test system: OVCAR-3 ovarian
[9] = test system: HS 578T breast
[10] = test system: NCI/ADR-RES ovarian

| Structure (SMILES) | growth [1] | growth [2] | growth [3] | growth [4] | growth [5] | growth [6] | growth [7] | growth [8] | growth [9] | growth [10] |
| --- | --- | --- | --- | --- | --- | --- | --- | --- | --- | --- |
| c1n[nH]cc1-c1nc2ccc3[nH]ncc3c2c2c1CC1(CC2)COC1 | 5.21% (active) | 71.4% | 52% | 107% | 89.7% | 21.7% | 55.4% | 43.8% | 0.359% (active) | 108% |
| COC(=O)c1c(C(=O)OC)c2ccc3c4ccccc4ccc3n2c1C(=O)OC | 94.6% | 104% | 107% | 106% | 100% | 109% | 114% | 75.8% | 92.7% | 112% |
| Cc1nc2sccn2c1-c1nnc(SCc2ccccc2)o1 | 87.5% | 79.1% | 96.5% | 90.2% | 79.8% | 97.9% | 92% | 117% | 107% | 78.1% |
| Cc1cccc(/C=C/c2ccc(NC(=S)NCCCCN(C)C)cc2)c1 | -17.4% (active) | -26.1% (active) | -62.3% (active) | -94.2% (active) | -93.7% (active) | -65.9% (active) | -91% (active) | -55.4% (active) | -54% (active) | -95.1% (active) |
| O=C(N/N=C/c1ccoc1)c1[nH]c2ccc(Br)cc2c1-c1ccccc1 | -13.1% (active) | 2.8% (active) | -47.6% (active) | -100% (active) | -86.8% (active) | -83.6% (active) | -87.4% (active) | -45.8% (active) | -28% (active) | -72.5% (active) |
| Clc1ccc(Nc2nnc(-c3c[nH]c4ccccc34)o2)cc1 | 49.6% | 28.6% | 86.1% | 101% | 78.6% | 72.2% | 47.3% | 102% | 82.5% | 50.7% |
| N#C/C(=C/c1ccc(Cl)cc1)c1nnc(NC(=O)c2ccc(-n3c(=O)[nH]c4ccccc4c3=O)cc2)s1 | 62.7% | 70.4% | 46% | 83.9% | 75.3% | 85% | 80.9% | 84.6% | 34.1% | 81.5% |
| O=C(Cc1c(-c2cccc([N+](=O)[O-])c2)n(-c2ncnc3c2c(-c2ccccc2)c(-c2ccccc2)n3Cc2ccccc2)[nH]c1=O)c1ccc(Cl)c(Cl)c1 | 59.8% | 12.6% | 34.3% | 66.8% | 31.6% | 72.2% | 33.8% | 46.5% | 20.2% | 51.6% |
| Cc1ccc(Cl)cc1NC(=O)N/C(N)=N/c1nc2ccccc2s1 | 5.59% (active) | -7.24% (active) | -51.4% (active) | -28.7% (active) | -34.8% (active) | -25.6% (active) | -4.38% (active) | -67.7% (active) | 19% | -34.8% (active) |
| CNc1nc2ccccc2n2c(-c3ccc(O)c(O)c3)cnc12 | 6.32% (active) | 9.2% (active) | 11.9% | 14.9% | 34.7% | 16.5% | 7.31% (active) | -5.33% (active) | 1.79% (active) | 6.86% (active) |
| CC(=O)c1ccc2c(N)c(C(=O)Nc3ccc(C(F)(F)F)cc3)sc2n1 | 39.3% | 37.3% | 61.1% | 92.8% | 35.6% | 89.1% | 93.5% | 94.4% | 84.2% | 34.8% |
| Cc1ccc2c(c1)/C(=C/C(=O)c1cc3ccccc3oc1=O)C(=O)N2 | 6.51% (active) | 36.7% | 54.9% | 77.4% | 53.9% | 100% | 102% | -0.742% (active) | 78% | 65.9% |
| Nc1cc(-c2c[nH]c3ccc(Br)cc23)nc2cc(-c3c[nH]c4ccccc34)nn12 | 7.93% (active) | 0.137% (active) | -54.1% (active) | -72.7% (active) | -5.21% (active) | -43.6% (active) | -77.1% (active) | -34% (active) | -12.4% (active) | -17.9% (active) |
| Cn1cc(-c2cc(N)n3nc(-c4c[nH]c5ccc(F)cc45)cc3n2)c2cccnc21 | -11.7% (active) | -30.3% (active) | -59.6% (active) | -81.1% (active) | -30% (active) | -56% (active) | -71.4% (active) | -76.1% (active) | -14.6% (active) | -44.7% (active) |
| CN1CCN(c2ccc3c4c(cccc24)C(=O)N(c2cccc(-c4nn(-c5ccccc5)cc4-c4nc5ccccc5s4)c2)C3=O)CC1 | -25% (active) | 43.1% | 94.6% | 122% | 103% | 135% | 93.8% | 118% | 91.7% | 95.2% |
| S=C(Nc1ccc(OCc2nc3ccc(Cl)cc3[nH]2)cc1)NC1CCCCC1 | -27.3% (active) | -13.1% (active) | -10% (active) | -12.8% (active) | 10.6% | 29.2% | 7.22% (active) | -3.28% (active) | 14.8% | -14.8% (active) |
| COc1ccc(C(=O)/C=C/c2ccc3c(c2)OCCO3)cc1S(N)(=O)=O | 17.6% | 59.2% | 40.7% | 105% | 83.3% | 99% | 63.6% | 68.1% | 87% | 53.1% |
| N#Cc1ccc(C(=O)CSc2nc3c(c(Nc4ccc(S(N)(=O)=O)cc4)n2)CCC3)cc1 | 58.9% | 79.2% | 3.1% (active) | 70.8% | 43.9% | 67.2% | 15.8% | 97.1% | 26.1% | 53% |
| COc1ccc(-c2cc(C(=O)OCc3ccc(Br)cc3)nn2-c2ccc(S(C)(=O)=O)cc2)cc1OC | 62.8% | 52.8% | 87.3% | 97.8% | 73.3% | 83.7% | 95.6% | 80.3% | 65.4% | 78.3% |
| O=[N+]([O-])c1cccc(-c2nnc3c(/C=C/c4ccc(F)cc4)nc4ccccc4n23)c1 | 85.2% | 102% | 85.2% | 108% | 73.7% | 101% | 109% | 116% | 47.9% | 87.4% |
| N#Cc1cc(-c2ccc3ncnc(N4CCc5cc(F)c(Cl)cc54)c3c2)cnc1N | -25.7% (active) | 28.2% | 44.3% | 55.2% | 29.5% | 64.3% | -16.2% (active) | 16.6% | -7.07% (active) | 47.2% |
| COc1ccc(-c2cc(C(=O)N=Nc3c(O)[nH]c4ccc(Cl)cc34)c3ccccc3n2)cc1 | 53.1% | 102% | 22.1% | 42.5% | 23.7% | 78.1% | -18.8% (active) | 44.2% | 77.6% | 28.7% |
| Cc1ccc2c(c1)nc(-c1ccccc1)n2CC(=O)N=Nc1c(O)[nH]c2ccc(Cl)cc12 | -20.7% (active) | -17% (active) | -66.9% (active) | -52.5% (active) | -71.3% (active) | -72.6% (active) | -86% (active) | -70.3% (active) | -32.9% (active) | -73% (active) |
| O=C1/C(=C/c2cccc3c2OCO3)Cc2c(F)cc(Br)cc21 | 104% | 106% | 113% | 109% | 105% | 113% | 110% | 98.6% | 115% | 108% |
| NS(=O)(=O)c1cccc(Nc2nc(SCC(=O)c3ccc(F)cc3)nc3ccccc23)c1 | 8.61% (active) | -2.61% (active) | 16.4% | 45.1% | 15.6% | 38.3% | 13.9% | 0.387% (active) | 7.8% (active) | 26.7% |
| CS(=O)(=O)Nc1cccc(-n2cnc3cc(-c4ccc(O)cc4)ccc32)c1 | 32.1% | 27.2% | 30.8% | 56% | 67.1% | 35.6% | 57.7% | 30.7% | 40.8% | 29.8% |
